Sampled rows, rich in hits. Any-hit rate of the full collection: about 12%.
HCV inh – HCV inhibition | Huh7.5.1 HCVcc-Cre infection, luciferase reporter, 44 h | Potency, µM (highest dose often 41.8 µM), hits mostly inhibitors | actives 3.4% (n = 340,000)
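Whole-lifecycle infectious HCVcc-Cre system; cells 1,000/well, compound then virus (~0.5 moi) added 4 h after plating, 44 h culture. Luciferase read 15 sec following 15 min substrate incubation, room temp.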
SARS PLP yeast – blocks SARS-CoV papain-like protease in a yeast assay | S. cerevisiae expressing SARS-CoV PLpro, growth rescue | Potency, µM (series often up to 32.9 µM), hits mostly activators | actives 0.19% (n = 330,000); calls by dose curve; further: nearly all actives have a fitted effect of over 55% in size
AMA1-RON2 inh – inhibitors of Plasmodium falciparum AMA1-RON2 interaction; AlphaScreen AMA1-biotinylated RON2 peptide binding; Potency, µM (highest dose often 58.2 µM), hits mostly inhibitors; AID 720542; actives 0.2% (n = 360,000); further: nearly all actives have a fitted effect of over 45% in size
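AMA1 (3D7) with his tag at 25 nM final met compounds first, then biotinylated RON2 peptide at 25 nM; detection used donor plus acceptor beads, 10 µg/mL apiece, read by AlphaScreen after 30 min at room temperature.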
Pf growth 48h – P. falciparum growth inhibition at 48 hours (one generation) | P. falciparum luciferase growth in erythrocytes, 48 h | Potency, µM (titrated, usually from 28.7 µM), most hits filed as inhibitors | actives 5.9% (n = 310,000) | AID 504832
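Firefly luciferase activity from engineered P. falciparum reports growth; inhibitors lower the luminescent signal. Cultures contained 2% hematocrit erythrocytes at 0.1% final parasitemia.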
NS1 inh – blocks influenza NS1 protein function | Potency, µM (top dose mostly 46.1 µM) | actives 0.4% (n = 270,000) | AID 2326; calls by dose curve; further: actives are rising curves; nearly all actives have a fitted effect of over 50% in size
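Growth recovery, yeast-based: influenza A NS1 expressed in S. cerevisiae causes slow growth, and suppressors are detected by OD600. The parent strain without NS1 is used as positive control.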
Pf growth 96h – P. falciparum growth inhibition at 96 hour, primary screen for plastid delayed-death inhibitors. P. falciparum luciferase reporter growth, 96 h. Potency, µM (doses to about 28.7 µM), actives largely listed as inhibitors. actives 6.9% (n = 320,000)
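96 h incubation, 37 C, 5% CO2, of luciferase-reporter P. falciparum-infected RBCs (2% hematocrit, 0.05% parasitemia final) with test compounds; endpoint luminescence.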
Hits are given with their value; - = inactive; ? = inconclusive; . = no result shown; [ ] = remark or other dose. Unless noted, the call rests on the fitted dose curve; in most records, active means well fitted curve in the direction sought with a large enough effect; inconclusive means small, poorly fitted or top-dose-only effect, or another doubt; inactive means no such curve, though single readings can be large; an effect the other way counts as inactive or inconclusive.

SMILES	HCV inh	SARS PLP yeast	AMA1-RON2 inh	Pf growth 48h	NS1 inh	Pf growth 96h
Cc1cn(CC(=O)NCC(C)c2ccccc2)c(=O)[nH]c1=O (stereo not drawn)	-	.	-	.	.	.
CCOc1ccc(C2C(C(=O)c3cccs3)=C(O)C(=O)N2CCN2CCOCC2)cc1 (stereo not drawn)	-	-	-	-	-	-
COc1ccc(NC(=O)CN(c2ccc(C)cc2)S(=O)(=O)c2c(C)nn(C)c2C)cc1	-	-	-	?	-	-
COC(=O)c1cccc(NC(=O)CSc2nc3cccnc3n2C)c1	14.1µM	-	-	?	-	.
COc1ccc(NC(=O)C2Cc3ccccc3CN2C(=O)c2ccccc2)cn1 (stereo not drawn)	-	-	-	.	-	?
CSCCC(NC(=O)C12CC3CC(CC(C3)C1)C2)C(=O)OCC(=O)c1ccc(C)cc1 (stereo not drawn)	-	-	-	-	-	0.33µM
C/C(=N\NC(=O)c1cccc(N/N=C(\C)c2ccncc2)c1)c1ccncc1	-	-	-	?	.	8.3µM
COc1cc(C(=O)NCC(=O)NCC(c2ccco2)N2CCCCC2)cc(OC)c1OC (stereo not drawn)	-	-	-	?	.	3.3µM
COc1ccc(CCNc2ccc([N+](=O)[O-])cn2)cc1	?	-	-	?	-	13µM
O=C(Cc1ccc2c(c1)OCCO2)Nc1cc(C(F)(F)F)ccc1N1CCOCC1	?	-	-	15µM	.	?
Cc1ccc(NC(=O)CCN2C(=O)NC(C)(C)C2=O)cc1F	-	-	-	-	.	-
O=C(Nc1ccccc1)c1cccc(S(=O)(=O)NCc2ccco2)c1	?	-	-	-	-	-
CN(CC(=O)Nc1ccc(Cl)c(C(F)(F)F)c1)C(=O)c1ccc2c(c1)OCCO2	-	-	-	-	.	-
CCOC(=O)[C@H]1[C@H]2COc3ccc(Br)cc3[C@H]2N2C(=O)CN(Cc3ccc(Cl)cc3)C(=O)[C@@]12C	?	.	-	.	.	.
CCC(=O)Nc1ccc(-c2cc(-c3ccccc3)nc(-c3ccc(NC(=O)CC)cc3)n2)cc1	?	-	-	?	-	13µM
COC(=O)c1ccc(S(=O)(=O)N(C2CCCCC2)C2CCCCC2)n1C	-	-	-	10µM	-	?
COC(=O)c1ccc2c(=O)n(CC3CCCO3)c(SCC(=O)Nc3ccc(OC)cc3OC)nc2c1 (stereo not drawn)	-	-	-	6.57µM	-	?
CCN(CC)CCNc1oc(-c2ccccc2)nc1S(=O)(=O)c1ccccc1	-	-	-	.	.	.
CCOc1ccc(N(CC(=O)Nc2ccc(OC)cc2)S(=O)(=O)c2c(C)noc2C)cc1	-	-	-	.	-	6.6µM
CCCCNS(=O)(=O)c1ccc(NC(=O)C(Sc2ccccc2)c2ccccc2)cc1 (stereo not drawn)	?	-	-	10µM	-	?
COc1ccc(NC(=O)c2ccc3c(c2)C(=O)N(Cc2ccncc2)C3=O)cc1S(N)(=O)=O	?	-	-	.	.	.
CC(C)(C)C1CCc2[nH]c3ccccc3c(=O)c2C1 (stereo not drawn)	-	-	-	0.52µM	-	?
CCOC(=O)CNC(=O)C1(NC(=O)CNC(=O)OCc2ccccc2)CCCC1	-	.	-	.	.	.
Cc1cc(C)c(S(=O)(=O)Nc2ccc3c(c2)CCC3)c(C)c1	11µM	-	-	-	-	?
CC(=O)COC(=O)C1=NN(c2ccccc2)C(=O)CC1	-	-	-	-	-	-
SMILES	HCV inh	SARS PLP yeast	AMA1-RON2 inh	Pf growth 48h	NS1 inh	Pf growth 96h
CCc1ccc2oc(C(=O)NCC(c3ccc(OC)cc3)N3CCCCC3)c(C)c2c1 (stereo not drawn)	?	-	-	?	-	-
Cn1cnc2cc(NCc3cccs3)ccc21	-	-	-	-	.	10µM
COc1ccc(C(CNC(=O)c2cccc(S(=O)(=O)Nc3ccccc3OC)c2)N2CCCC2)cc1 (stereo not drawn)	-	-	-	?	.	13µM
CCC1CCc2sc(C(=O)O)cc2C1 (stereo not drawn)	-	-	-	-	-	3.3µM
CCOC(=O)C1(Cc2cccc(OC)c2)CCN(Cc2cnc(C)s2)CC1	-	-	-	?	-	9.3µM
O=C(CSc1ccccc1)N1CCCC(N2CCN(c3ccc(F)cc3)CC2)C1 (stereo not drawn)	10µM	-	-	?	-	-
CC(C)C[C@H]1CNC(=S)N1C[C@H]1CCCN1C[C@H](Cc1ccccc1)N1C[C@H](Cc2ccc(O)cc2)N(CC2CCCCC2)C1=S	.	.	-	.	.	.
NS(=O)(=O)c1ccc(CCNC(=O)CSCC(=O)Nc2ccc(Cl)cc2)cc1	?	-	-	-	.	?
c1ccc(OCCSc2ncnc3nc[nH]c23)cc1	-	.	-	.	.	.
COc1ccccc1N1CCN(C(=O)CCNC(=O)Cn2ccc3ccccc3c2=O)CC1	-	-	-	-	-	?
CCOC(=O)C1CCCN(C(=O)COc2ccc(C(=O)c3ccc(F)cc3)cc2)C1 (stereo not drawn)	13µM	-	-	.	.	.
COc1cccc(NC(=O)CSc2nc(O)c(C)c(=O)n2-c2ccc(C)cc2)c1	?	-	-	-	-	10µM
O=C(NCCNC(=O)c1cc(Cl)ccc1Cl)c1cnccn1	-	-	-	-	-	-
COc1ccc(CCNC(=O)c2cc(S(=O)(=O)N3CCOCC3)cn2C)cc1OC	-	-	-	-	-	7.38µM
COc1cc2c(cc1OC)[C@@H](NC(=O)CCc1ccccc1)[C@H](OCc1ccccc1)C2	-	-	-	.	.	.
COc1ccc(NC(=O)NNC(=O)c2ccc3ccccc3c2O)c(OC)c1	-	-	-	-	-	-
O=C(NCc1ccc(Cl)cc1)c1cc2ccccc2oc1=O	-	-	-	-	-	5.2µM
Cc1cccc(C)c1OCc1cc(C(=O)NC2CCC2)no1	?	-	-	?	-	-
CN1CCc2cc3c(c4c2[C@H]1[C@H](O)c1ccccc1-4)OCO3	-[8.37 µM]	-	-	1.7µM	-	?
CC12CCC(C1)C(C)(C)C2=O (stereo not drawn)	.	.	.	-	.	-
C=C1/C=C(\C)[C@](C)(O)C[C@H](O)CC(=O)[C@H](O)[C@@H](O)[C@H](C)C[C@H](C)OC(=O)/C(C)=C/CC/C=C/[C@@H]2O[C@H]2C[C@H](C)C1	-	-	.	.	.	.
COc1ccc(NC(=O)Nc2ccc3c(c2)CC(=O)N([C@H](C)CO)C[C@@H](C)[C@H](CN(C)C(=O)Nc2ccccc2)O3)cc1	?	-	-	.	.	.
Cc1ccc2[nH]c3c(NCCN4CCOCC4)ncnc3c2c1	-	-	-	4.1µM	-	-
CCC(C)c1ccccc1N1CC(C(=O)Nc2cc(S(=O)(=O)N3CCOCC3)ccc2OC)CC1=O (stereo not drawn)	-	.	-	.	.	.
Nc1nnc(SCC(=O)Nc2cccc(S(N)(=O)=O)c2)s1	-	-	-	-	.	-
CC(=O)N1c2ccc(S(=O)(=O)N3CCCC(C(=O)NCc4ccccc4Cl)C3)cc2CC1C (stereo not drawn)	?	-	-	?	-	?
CCN(CC(=O)Nc1c(C(=O)OC)[nH]c2ccc(Cl)cc12)c1ccc2c(c1)OCO2	11µM	-	-	13µM	-	?
CN(c1cccc(NC(=O)c2ccc(C(C)(C)C)cc2)c1)S(C)(=O)=O	?	-	-	-	-	-
